# Measurements as given in paper PMC4336329 (PLoS ONE, 2015).
# The campaign covered roughly 310,000 compounds. About 2,200 (0.71%) showed an effect of 50% or more. The effect is printed as a negative number. The sample holds strong results, similar compounds and a random draw of the others, so the mix is not that of the screen.
# Molecular target: human ether-à-go-go-related gene (hERG) potassium channel (human, UniProt Q12809)
# Assay: primary screen, population patch clamp on CHO cells stably expressing hERG; higher = less effect of the substance
# Description: Briefly, Chinese hamster ovary (CHO) cells stably expressing the hERG channel were dislodged from tissue culture flasks and dispensed into PPC plates. […] During the recording, background leak currents were estimated by a 100 ms step to -80 mV from an initial holding potential of -70 mV and subtracted from the subsequent current measurement. The campaign was conducted in two phases using slight differences in recording protocol. In the first phase, the initial voltage pulse used a 100 ms step to -30 mV from a holding potential of -70 mV, a 2 s conditioning step to +25 mV, and a 2 s test step to -30 mV. During the second phase of the screen, the potential during the conditioning step was raised to +45 mV. In both phases of the campaign, a secondary voltage pulse was applied using the same parameters as the second phase initial pulse. The initial and secondary pulses were applied in the absence of compound, and upon application of 1 μM and 10 μM test concentrations. Small molecule effects on hERG current density were quantified by […].
# Chain of human ether-à-go-go-related gene (hERG) potassium channel (Q12809 whole entry, looked up): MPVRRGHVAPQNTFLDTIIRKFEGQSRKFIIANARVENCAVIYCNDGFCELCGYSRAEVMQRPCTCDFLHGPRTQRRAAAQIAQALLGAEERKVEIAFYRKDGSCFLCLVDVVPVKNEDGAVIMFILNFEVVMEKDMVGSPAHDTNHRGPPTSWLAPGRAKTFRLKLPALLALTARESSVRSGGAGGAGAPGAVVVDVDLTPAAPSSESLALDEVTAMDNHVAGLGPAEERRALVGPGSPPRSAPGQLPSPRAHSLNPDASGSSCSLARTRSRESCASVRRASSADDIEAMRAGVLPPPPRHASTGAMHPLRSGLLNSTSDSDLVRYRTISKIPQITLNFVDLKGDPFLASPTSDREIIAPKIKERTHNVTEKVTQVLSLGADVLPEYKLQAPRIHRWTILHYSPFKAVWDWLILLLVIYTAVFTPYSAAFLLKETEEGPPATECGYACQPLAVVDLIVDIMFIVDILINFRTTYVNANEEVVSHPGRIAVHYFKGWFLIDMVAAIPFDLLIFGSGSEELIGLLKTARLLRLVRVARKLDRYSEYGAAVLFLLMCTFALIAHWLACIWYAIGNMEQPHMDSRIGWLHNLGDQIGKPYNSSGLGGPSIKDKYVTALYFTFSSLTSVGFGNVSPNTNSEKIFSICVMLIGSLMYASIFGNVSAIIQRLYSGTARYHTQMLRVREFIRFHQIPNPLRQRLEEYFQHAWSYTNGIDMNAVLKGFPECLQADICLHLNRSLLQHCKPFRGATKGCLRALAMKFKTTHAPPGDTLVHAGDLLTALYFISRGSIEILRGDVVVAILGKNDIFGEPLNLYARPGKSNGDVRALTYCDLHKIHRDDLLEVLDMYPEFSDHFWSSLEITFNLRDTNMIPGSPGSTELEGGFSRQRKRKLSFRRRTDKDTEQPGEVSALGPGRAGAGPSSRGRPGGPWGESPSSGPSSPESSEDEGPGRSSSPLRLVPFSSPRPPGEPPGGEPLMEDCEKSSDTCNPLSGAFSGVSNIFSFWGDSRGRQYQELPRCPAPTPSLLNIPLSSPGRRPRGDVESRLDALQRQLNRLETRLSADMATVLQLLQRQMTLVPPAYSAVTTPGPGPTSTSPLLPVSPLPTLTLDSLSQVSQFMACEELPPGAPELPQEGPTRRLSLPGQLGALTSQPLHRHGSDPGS
row,Structure (SMILES),"hERG current change (%, negative = inhibition) at 1uM [%]"
1,Cc1ccccc1CNC1CCCCC1.Cl,2.15
2,COc1ccc(N2CC(C(=O)Nc3ccccc3N3CCCC3)CC2=O)c(OC)c1 (centres unmarked),8.29
3,Cc1cccc(OCC(=O)N2CCN(Cc3ccc([N+](=O)[O-])cc3)CC2)c1.O=C(O)C(=O)O,-60.5
4,CC(NC(=O)CCC(=O)N1CCCCCC1)c1ccccc1 (centres unmarked),16.8
5,C=CCN(CC=C)CCOc1cc(C)ccc1[N+](=O)[O-].O=C(O)C(=O)O,6.69
6,Cl.O=C(NCCCn1ccnc1)c1ccc(S(=O)(=O)N2CCCCCC2)cc1,9.74
7,Cl.O=C(OC1CCN(CCCl)CC1)C(c1ccccc1)c1ccccc1,15.9
8,O=S(=O)(c1ccccc1)N(CC(O)CN1CCOCC1)c1ccccc1 (centres unmarked),9.04
9,CCOC(=O)C[n+]1c(C)csc1C.[Br-],9.26
10,CCOC(=O)C1(Cc2cccc(F)c2)CCN(Cc2cn(CC)nc2C)CC1,-6.14
11,CCN(C(=O)CSc1ncnc2c1cnn2-c1ccccc1)C1CCS(=O)(=O)C1 (centres unmarked),9.57
12,Cc1ccc2c(c1)N(CC(=O)Nc1ccccc1F)C(=O)CO2,17.1
13,CCOC(=O)C1(Cc2cccc(OC)c2)CCN(CC2CC=CCC2)CC1 (centres unmarked),-50.6
14,COc1cccc(N2CC(O)=C(c3nc4ccccc4c(=O)[nH]3)C2=N)c1,6.93
15,CCCC(=O)Nc1nc2c(C)c(Cl)ccc2s1,6.64
16,COC(=O)c1[nH]c2ccc(Cl)cc2c1NC(=O)CCN1CCN(C2CCCCC2)CC1,-69.5
17,COCCOc1cnn(-c2cc(Oc3ccc(C)cc3)ncn2)c(=O)c1Cl,7.88
18,Cc1ccc(C(=O)N/C(=C/c2ccc(-c3cccc([N+](=O)[O-])c3)o2)C(=O)NC(C)(C)C)cc1,-0.682
19,COc1ccc(C2C=C(Nc3ccccc3)C(=O)N2c2ccccc2)cc1OC (centres unmarked),20.1
20,O=C(COc1ccccc1Cl)NC(=S)Nc1ccc(CN2CCOCC2)cc1,15.7
21,CSc1nc(SCC(=O)NCc2ccco2)c2c3c(sc2n1)CN(C)CC3,4.1
22,Cc1cc(N2CCOCC2)n2nc(C)c(-c3ccc(Cl)cc3)c2n1,7.28
23,O=C(Nc1cc(Cl)ccc1N1CCOCC1)c1cc2ccccc2o1,8.14

row,Structure (SMILES),"hERG current change (%, negative = inhibition) at 1uM [%]"
1,Cc1cc(=O)n2c(n1)OC(CO)C2 (centres unmarked),12.1
2,Cc1cccc(NC(=S)N/N=C/c2ccc([N+](=O)[O-])s2)c1,11.2
3,CCOC(=O)c1c(N)sc2c1CCCC2,15.1
4,CC(=O)N1CCC(C(=O)Nc2ccccc2)(N(Cc2ccccc2)C(=O)c2cccnc2)CC1,17.6
5,CCOC(=O)C1(Cc2cccc(OC)c2)CCN(Cc2cccnc2)CC1,11.5
6,O=C(NCCc1ccc(F)cc1)c1cc([N+](=O)[O-])ccc1N1CCOCC1,-98.2
7,CC1(C(=O)N2CCN(c3ccc([N+](=O)[O-])cc3)CC2)CC1(Cl)Cl (centres unmarked),-64.3
8,COc1cn(-c2ccccc2)nc1C(=O)Nc1ccc(C)cc1Cl,11.4
9,CCCCC(=O)Nc1cccc(NC(=O)CC)c1,10.3
10,O=C(COn1nnc2ccc(Cl)cc21)NCc1ccccc1,0.51
11,CCN1CCN(C(=O)/C=C/c2ccc(F)cc2)CC1,-13.1
12,COc1ccc(-n2cc(CNC3CCN(C)CC3)c(-c3cccc(F)c3)n2)cc1,-64.4
13,COc1ccc2cc(C3(C)NC(=O)N(CC(=O)Nc4c(C)n(C)n(-c5ccccc5)c4=O)C3=O)ccc2c1 (centres unmarked),0.395
14,CCN1CCN(C(CNS(=O)(=O)c2ccc(OC)c(C)c2)c2cccnc2)CC1 (centres unmarked),-27.5
15,CCn1c(C)[n+](CC)c2ccc(C(=O)N(C)c3ccccc3)cc21.[I-],25.5
16,O=C(c1csc2c1CCCC2)N1CCN(c2ccc(F)cc2)CC1,2.84
17,O=C(COc1ncnc2cc([N+](=O)[O-])ccc12)N(CCc1ccccc1)Cc1ccccc1,18.9
18,COc1ccc(NC(=S)N(CCc2ccc(OC)c(OC)c2)Cc2ccccn2)cc1,0.952
19,O=C(O)C(=O)O.O=[N+]([O-])c1ccc(S(=O)(=O)N2CCN(C3CCN(Cc4ccccc4)CC3)CC2)cc1,-78.1
20,O=C(c1cc2ccccc2oc1=O)N(Cc1cccs1)Cc1ccccc1Cl,2.42
21,Br.CCCCCCn1c2c(c(=N)c3c1CCC3)CCC2,-54
22,O=C(NC1(C(F)(F)F)NC(=O)N(Cc2cccnc2)C1=O)c1ccncc1 (centres unmarked),18.1
23,O=C(CC1SC(=Nc2ccccc2F)N(CCN2CCOCC2)C1=O)Nc1ccc(F)cc1F (centres unmarked),1.58

row,Structure (SMILES),"hERG current change (%, negative = inhibition) at 1uM [%]"
1,Cn1c(N2CCN(S(=O)(=O)c3ccc(Cl)cc3)CC2)nc2ccccc21,-23.2
2,CCCCCCCN1C(N(C)C)=NC[C@@H]1Cc1ccccc1,-69
3,CCOC(=O)C1CCN(C2CCN(C(=O)c3oc4c(F)cccc4c3C)CC2)CC1,-67
4,CCOc1ccccc1NC(=O)c1ccc(OCC)c([N+](=O)[O-])c1,1.13
5,CCCCCCS(=O)[C@H]1CS(=O)(=O)C[C@@H]1S(=O)CCCCCC (some centres unmarked),-25.8
6,NS(=O)(=O)c1ccc(CCNC(=O)Cc2ccc(S(=O)(=O)N3CCCC3)s2)cc1,14.9
7,O=c1c2cccc3c2c(nn1CN1CCOCC1)-c1ccccc1-3,-15.3
8,C/C(=N\Nc1cccc2cccnc12)c1ccc[nH]1,6.24
9,Cc1ccc(-c2cc(C(=O)N3CCN(C4CCS(=O)(=O)C4)CC3)c3ccccc3n2)cc1 (centres unmarked),-3.04
10,COc1ccc(CNC(=O)COC(=O)CN2C(=O)C(C)Oc3ccc(C)cc32)cc1 (centres unmarked),9.75
11,Cn1nc([N+](=O)[O-])nc1Sc1nnnn1-c1ccc(C(=O)O)cc1,8.97
12,Cc1ccc(N2CC(C(=O)N3CCC4(CC3)CC(=O)c3ccccc3O4)CC2=O)cc1C (centres unmarked),-6.22
13,O=C(NCc1ccco1)c1n[nH]c(=O)c2ccccc12,11.8
14,CC1CCCCC1NC(=O)CN1C(=O)CSc2cc(S(=O)(=O)N3CCCCCC3)ccc21 (centres unmarked),7.3
15,CCOCCn1c(=O)c2c(nc3n2CC(C)CN3CCc2ccccc2)n(C)c1=O (centres unmarked),-58.9
16,Cc1cccn2c(=O)c3cc(C(=O)NCCCn4ccnc4)n(C)c3nc12,2.55
17,O=C1CCN(Cc2ccccc2)CCN1[C@H](COc1ccccc1)Cc1ccccc1,-7.61
18,CCOC(=O)c1ccc(NC(=O)CSc2ccc(-c3ccncc3)nn2)cc1,9.76
19,Cc1cccn2c(=O)c3cc(C#N)c(=NC(=O)c4ccncc4)n(CCCOC(C)C)c3nc12,-89.7
20,O=C(CNCc1cccc2ccccc12)Nc1ccccc1[N+](=O)[O-],1.68
21,Cc1cc(OCC(=O)NCCCn2ccnc2)c2c(C)cc(=O)oc2c1,14.7
22,Cc1cccc(OCC(=O)Nc2ccc3c(c2)nc(CCN2CCCCC2)n3C)c1,-58.3
23,COc1nnc(-c2ccc(C)cc2)c2ccccc12,13.6

row,Structure (SMILES),"hERG current change (%, negative = inhibition) at 1uM [%]"
1,CCCOC(=O)c1ccc(NC(=O)CN(C)Cc2cccs2)cc1,11.8
2,CC(=O)N1CCN(C(=O)C2(NC(=O)Nc3ccccc3Cl)CCCCC2)CC1,14.2
3,Cc1ccccc1SC1CCN(Cc2nc(C3CC3)no2)CC1,-1.23
4,COc1cc(-c2nc3n(n2)C(c2ccncc2)C2=C(CCCC2=O)N3)cc(OC)c1OC (centres unmarked),26
5,O=C(NNC(=S)Nc1ccccc1)c1ccc(O)cc1,15.2
6,CC(CC(=O)O)CC(=O)NNC(=O)c1cccc(Br)c1 (centres unmarked),8.72
7,O=C(CCC1CCN(C(=O)c2ccccc2Cl)CC1)NCc1ccc(F)cc1,4.08
8,COc1ccc(C(=O)C2CCCN(C3Cc4ccccc4C3)C2)c(OC)c1 (centres unmarked),-68.2
9,COC(=O)c1ccc(/C=N/OCC(=O)NCc2ccc(F)cc2)cc1,3.32
10,Cc1cc(C)cc(NC(=O)CN2CCC(NC(=O)c3cccc(F)c3)CC2)c1,4.29
11,CC(C)(C)c1ccc(S(=O)(=O)N2CCC(c3nc4ccc(Cl)cc4[nH]3)CC2)cc1,7.6
12,CCOCc1c(C(=O)NCc2ccccc2CN2CCCC2)oc2ccccc12,-60.1
13,COc1cccc(CNC(=O)CCC2CCCN(c3cc(C)nc(N(C)C)n3)C2)c1 (centres unmarked),-27.7
14,COC(=O)[C@@H]1[C@H]2C[C@H]3c4[nH]c5ccccc5c4CCN3C[C@@H]2CC[C@@H]1O,-21.3
15,Cn1c(=O)[nH]c(=O)c2c1nc(SCCN1CCCCC1)n2Cc1ccccc1,-81.6
16,Cc1cc(NC(=O)CCC(=O)NNC(=O)c2ccc(C(C)(C)C)cc2)no1,6.49
17,C=CCNC(=O)c1onc(CSc2cccc(OC)c2)c1C(=O)O,18.7
18,CC[n+]1ccc(C(=O)NCc2ccccc2)cc1.[Cl-],12.3
19,COCCCNC(=O)c1cc(C)nc2ccc(F)cc12,-1.73
20,OC(COCc1ccc(Cl)cc1)CN1CCN(CC(O)COCc2ccc(Cl)cc2)CC1 (centres unmarked),-67.5
21,Cc1nc2ccccc2c(=O)n1NC(=O)Cc1ccc(Br)cc1,5.31
22,Cc1ccc(Cn2ccnc2C(=O)Nc2ccccc2)cc1,9.01
23,COC(=O)c1ccc2nc(NC(=O)CN3C(=O)CCC3=O)sc2c1,14.3
